# Assay results: publication PMC7862700, “An all-to-all approach to the identification of sequence-specific readers for epigenetic DNA modifications on cytosine”
# Assays:
# Test in all cases: DAPPL (digital affinity profiling via proximity ligation, sequencing); 10 mM Tris-HCl pH 7.5, 50 mM NaCl, 1 mM DTT, 4% glycerol, room temperature, 30 min; GST-TFs on glutathione beads, 16-mer random dsDNA library, 0.1% formaldehyde crosslink after washing; high values mean tight binding
# [1] = target: T1, FEV (Homo sapiens, UniProt Q99581 1-238); settings: protein: recombinant; tags: N-terminal GST; dsDNA, one strand shown
# T1 sequence: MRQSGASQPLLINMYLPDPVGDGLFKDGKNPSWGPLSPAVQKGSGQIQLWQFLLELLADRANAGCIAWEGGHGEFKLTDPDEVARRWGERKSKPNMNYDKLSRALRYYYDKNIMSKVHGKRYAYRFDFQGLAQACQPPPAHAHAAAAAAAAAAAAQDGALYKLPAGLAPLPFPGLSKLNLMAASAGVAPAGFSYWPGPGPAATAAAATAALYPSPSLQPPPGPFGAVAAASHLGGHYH
# Summary of the method: (§1)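 Beads coated with glutathione captured GST-fused human transcription factors that had been expressed in yeast, and the factors were then given DNA barcodes and pooled with a tag-only sample. The pools were incubated with 200 nmole of a random double-stranded 16-mer DNA library in Tris/NaCl/DTT/glycerol buffer for 30 min at room temperature, washed, crosslinked with 0.1% formaldehyde and proximity-ligated with BsaI/T4 ligase at 37 °C for 1 h. PCR amplification and Illumina NextSeq500 sequencing came last. Binding signal is each hexamer's read frequency for a factor divided by its frequency for the tag-only sample.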
# [2] = target: ETV5 (Homo sapiens, UniProt P41161 1-510); settings: protein: recombinant; tags: N-terminal GST; dsDNA, one strand shown
# Summary of the method: as §1
# [3] = target: HSF1 (Homo sapiens, UniProt Q00613 1-529); settings: protein: recombinant; tags: N-terminal GST; chain copies: 3; dsDNA, one strand shown
# Summary of the method: as §1
# [4] = target: T2, SPIC (Homo sapiens, UniProt Q8N5J4 1-248); settings: protein: recombinant; tags: N-terminal GST; dsDNA, one strand shown
# T2 sequence: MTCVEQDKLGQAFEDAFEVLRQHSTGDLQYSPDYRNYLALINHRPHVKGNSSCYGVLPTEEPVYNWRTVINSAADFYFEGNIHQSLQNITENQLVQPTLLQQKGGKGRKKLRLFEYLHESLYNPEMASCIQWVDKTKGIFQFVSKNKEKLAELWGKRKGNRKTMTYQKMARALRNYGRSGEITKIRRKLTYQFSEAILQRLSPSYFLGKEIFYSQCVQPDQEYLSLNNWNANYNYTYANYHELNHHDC
# Summary of the method: as §1
# [5] = target: ELF4 (Homo sapiens, UniProt Q99607 1-663); settings: protein: recombinant; tags: N-terminal GST; dsDNA, one strand shown
# Summary of the method: as §1
# [6] = target: T3, ELK4 (Homo sapiens, UniProt P28324-2 1-405); settings: protein: recombinant; tags: N-terminal GST; dsDNA, one strand shown
# T3 sequence: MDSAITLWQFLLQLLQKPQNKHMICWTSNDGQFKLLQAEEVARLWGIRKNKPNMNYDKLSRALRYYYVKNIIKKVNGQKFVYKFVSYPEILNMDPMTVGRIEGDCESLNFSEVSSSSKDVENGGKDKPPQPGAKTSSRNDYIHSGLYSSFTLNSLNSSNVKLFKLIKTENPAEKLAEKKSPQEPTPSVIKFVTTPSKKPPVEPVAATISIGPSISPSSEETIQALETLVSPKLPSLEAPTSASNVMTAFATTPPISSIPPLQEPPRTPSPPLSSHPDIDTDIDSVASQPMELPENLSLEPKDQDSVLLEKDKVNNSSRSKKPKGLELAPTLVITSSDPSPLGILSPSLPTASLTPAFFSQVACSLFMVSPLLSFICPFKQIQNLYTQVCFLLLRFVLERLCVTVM
# Summary of the method: as §1
# [7] = target: T4, ETV2 (Homo sapiens, UniProt O00321 1-342); settings: protein: recombinant; tags: N-terminal GST; dsDNA, one strand shown
# T4 sequence: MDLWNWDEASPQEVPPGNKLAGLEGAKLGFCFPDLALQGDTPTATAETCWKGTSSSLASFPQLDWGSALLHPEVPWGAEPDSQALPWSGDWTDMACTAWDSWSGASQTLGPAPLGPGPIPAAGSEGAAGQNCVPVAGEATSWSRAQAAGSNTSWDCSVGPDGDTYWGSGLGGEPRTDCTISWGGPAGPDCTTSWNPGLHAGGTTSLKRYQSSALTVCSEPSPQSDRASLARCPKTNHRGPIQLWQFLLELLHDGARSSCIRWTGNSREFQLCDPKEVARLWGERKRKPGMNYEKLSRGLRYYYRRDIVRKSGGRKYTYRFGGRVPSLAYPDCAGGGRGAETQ
# Summary of the method: as §1
# [8] = target: T5, ELF3 (Homo sapiens, UniProt P78545 1-371); settings: protein: recombinant; tags: N-terminal GST; dsDNA, one strand shown
# T5 sequence: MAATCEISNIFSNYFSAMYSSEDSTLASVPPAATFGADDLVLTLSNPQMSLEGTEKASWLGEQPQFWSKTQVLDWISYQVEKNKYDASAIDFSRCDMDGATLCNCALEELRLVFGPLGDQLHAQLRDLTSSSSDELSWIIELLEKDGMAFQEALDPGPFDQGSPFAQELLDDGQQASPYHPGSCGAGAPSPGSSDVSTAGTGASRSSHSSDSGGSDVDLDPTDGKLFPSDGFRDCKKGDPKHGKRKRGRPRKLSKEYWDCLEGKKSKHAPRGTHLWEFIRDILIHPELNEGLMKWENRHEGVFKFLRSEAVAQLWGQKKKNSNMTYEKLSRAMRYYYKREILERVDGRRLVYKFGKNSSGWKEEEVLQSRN
# Summary of the method: as §1
# [9] = target: CRX (Homo sapiens, UniProt O43186 1-299); settings: protein: recombinant; tags: N-terminal GST; dsDNA, one strand shown
# Summary of the method: as §1
# [10] = target: ETV1 (Homo sapiens, UniProt P50549 1-477); settings: protein: recombinant; tags: N-terminal GST; dsDNA, one strand shown
# Summary of the method: as §1
# [11] = target: T6, ERF (Homo sapiens, UniProt P50548 1-548); settings: protein: recombinant; tags: N-terminal GST; dsDNA, one strand shown
# T6 sequence: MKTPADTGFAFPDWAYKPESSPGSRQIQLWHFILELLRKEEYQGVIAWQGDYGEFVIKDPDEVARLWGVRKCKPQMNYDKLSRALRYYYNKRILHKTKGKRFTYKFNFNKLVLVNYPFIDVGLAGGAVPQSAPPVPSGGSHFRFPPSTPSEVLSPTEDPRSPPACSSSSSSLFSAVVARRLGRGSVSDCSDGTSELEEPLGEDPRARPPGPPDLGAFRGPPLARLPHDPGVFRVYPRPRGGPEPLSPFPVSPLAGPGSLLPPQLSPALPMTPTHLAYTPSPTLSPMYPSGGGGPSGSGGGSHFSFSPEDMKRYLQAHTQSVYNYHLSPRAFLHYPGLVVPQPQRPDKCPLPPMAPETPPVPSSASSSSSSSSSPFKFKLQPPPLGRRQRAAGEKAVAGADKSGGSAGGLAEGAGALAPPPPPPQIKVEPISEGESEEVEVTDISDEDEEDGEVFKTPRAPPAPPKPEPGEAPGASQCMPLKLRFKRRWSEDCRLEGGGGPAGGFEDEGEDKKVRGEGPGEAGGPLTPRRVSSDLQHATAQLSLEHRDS
# Summary of the method: as §1
# [12] = target: T7, ETV3L (Homo sapiens, UniProt Q6ZN32 1-361); settings: protein: recombinant; tags: N-terminal GST; dsDNA, one strand shown
# T7 sequence: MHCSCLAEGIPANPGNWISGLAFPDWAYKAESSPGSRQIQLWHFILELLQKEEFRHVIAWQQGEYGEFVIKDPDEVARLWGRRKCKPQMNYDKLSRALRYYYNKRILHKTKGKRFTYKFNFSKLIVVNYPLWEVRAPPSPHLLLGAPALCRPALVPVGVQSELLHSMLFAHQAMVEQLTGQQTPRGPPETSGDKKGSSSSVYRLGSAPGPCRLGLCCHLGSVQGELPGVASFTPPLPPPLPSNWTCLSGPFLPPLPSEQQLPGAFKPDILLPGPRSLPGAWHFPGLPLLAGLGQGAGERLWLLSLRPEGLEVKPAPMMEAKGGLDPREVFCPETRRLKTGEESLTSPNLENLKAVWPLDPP
# Summary of the method: as §1
# [13] = target: T8, ETS2 (Homo sapiens, UniProt P15036 1-469); settings: protein: recombinant; tags: N-terminal GST; dsDNA, one strand shown
# T8 sequence: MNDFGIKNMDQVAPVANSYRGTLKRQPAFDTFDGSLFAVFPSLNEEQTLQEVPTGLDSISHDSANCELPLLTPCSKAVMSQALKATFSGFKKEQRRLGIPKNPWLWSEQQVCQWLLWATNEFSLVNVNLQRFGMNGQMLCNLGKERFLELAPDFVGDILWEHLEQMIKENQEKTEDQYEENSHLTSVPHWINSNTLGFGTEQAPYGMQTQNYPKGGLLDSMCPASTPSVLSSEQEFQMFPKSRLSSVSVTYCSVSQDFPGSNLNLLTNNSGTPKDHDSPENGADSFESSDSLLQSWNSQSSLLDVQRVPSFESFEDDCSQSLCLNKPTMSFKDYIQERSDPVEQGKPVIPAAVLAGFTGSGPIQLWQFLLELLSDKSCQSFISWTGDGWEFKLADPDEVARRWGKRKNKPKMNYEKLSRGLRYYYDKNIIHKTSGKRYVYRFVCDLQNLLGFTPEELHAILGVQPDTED
# Summary of the method: as §1
# [14] = target: T9, SPDEF (Homo sapiens, UniProt O95238 1-335); settings: protein: recombinant; tags: N-terminal GST; dsDNA, one strand shown
# T9 sequence: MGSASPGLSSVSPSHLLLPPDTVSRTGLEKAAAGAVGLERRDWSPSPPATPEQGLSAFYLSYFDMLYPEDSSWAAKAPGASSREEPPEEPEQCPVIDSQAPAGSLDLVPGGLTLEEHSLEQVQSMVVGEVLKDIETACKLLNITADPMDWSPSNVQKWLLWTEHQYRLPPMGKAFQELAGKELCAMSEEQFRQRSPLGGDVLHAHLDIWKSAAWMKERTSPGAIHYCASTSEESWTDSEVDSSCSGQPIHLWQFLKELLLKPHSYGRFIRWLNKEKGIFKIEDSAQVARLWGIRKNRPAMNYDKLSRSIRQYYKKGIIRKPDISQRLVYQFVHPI
# Summary of the method: as §1
# [15] = target: T10, ETV7 (Homo sapiens, UniProt Q9Y603 1-341); settings: protein: recombinant; tags: N-terminal GST; dsDNA, one strand shown
# T10 sequence: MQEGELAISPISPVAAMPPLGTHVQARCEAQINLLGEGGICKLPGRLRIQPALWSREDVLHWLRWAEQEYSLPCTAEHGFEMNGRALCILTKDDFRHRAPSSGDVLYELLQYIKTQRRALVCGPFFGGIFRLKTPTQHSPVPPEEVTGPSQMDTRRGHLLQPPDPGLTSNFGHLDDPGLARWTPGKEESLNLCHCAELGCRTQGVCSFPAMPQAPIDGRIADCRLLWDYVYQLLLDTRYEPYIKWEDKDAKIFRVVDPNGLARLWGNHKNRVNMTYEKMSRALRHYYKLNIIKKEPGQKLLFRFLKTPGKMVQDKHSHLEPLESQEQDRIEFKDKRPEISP
# Summary of the method: as §1
# [16] = target: T11, ELF5 (Homo sapiens, UniProt Q9UKW6-2 1-255); settings: protein: recombinant; tags: N-terminal GST; dsDNA, one strand shown
# T11 sequence: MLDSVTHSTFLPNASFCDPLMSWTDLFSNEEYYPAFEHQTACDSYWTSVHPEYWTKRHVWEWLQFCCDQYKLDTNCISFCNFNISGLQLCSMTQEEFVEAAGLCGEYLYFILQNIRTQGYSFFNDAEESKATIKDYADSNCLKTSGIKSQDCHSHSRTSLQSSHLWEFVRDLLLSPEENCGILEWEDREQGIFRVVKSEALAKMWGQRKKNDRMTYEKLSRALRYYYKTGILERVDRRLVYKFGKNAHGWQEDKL
# Summary of the method: as §1
# [17] = target: T12, ETV3 (Homo sapiens, UniProt P41162-2 1-143); settings: protein: recombinant; tags: N-terminal GST; dsDNA, one strand shown
# T12 sequence: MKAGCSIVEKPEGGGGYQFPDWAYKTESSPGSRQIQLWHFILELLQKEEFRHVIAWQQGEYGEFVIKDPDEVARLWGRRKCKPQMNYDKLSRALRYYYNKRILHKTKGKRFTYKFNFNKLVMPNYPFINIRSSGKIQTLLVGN
# Summary of the method: as §1
# [18] = target: ETV6 (Homo sapiens, UniProt P41212 1-452); settings: protein: recombinant; tags: N-terminal GST; dsDNA, one strand shown
# Summary of the method: as §1
# Sequence of ETV6 (P41212 whole entry): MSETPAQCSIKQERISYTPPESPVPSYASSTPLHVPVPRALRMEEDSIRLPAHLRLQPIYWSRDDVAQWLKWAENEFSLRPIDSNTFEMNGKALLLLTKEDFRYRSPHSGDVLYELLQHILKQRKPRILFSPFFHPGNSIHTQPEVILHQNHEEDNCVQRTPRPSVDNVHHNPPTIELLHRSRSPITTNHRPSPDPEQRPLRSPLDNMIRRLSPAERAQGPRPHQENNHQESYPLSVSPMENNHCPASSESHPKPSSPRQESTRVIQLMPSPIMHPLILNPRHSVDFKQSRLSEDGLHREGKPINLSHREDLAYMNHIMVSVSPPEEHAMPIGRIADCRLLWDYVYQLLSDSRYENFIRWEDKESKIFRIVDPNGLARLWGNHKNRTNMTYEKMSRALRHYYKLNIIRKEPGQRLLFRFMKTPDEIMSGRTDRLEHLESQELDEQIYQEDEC
# Sequence of CRX (O43186 whole entry): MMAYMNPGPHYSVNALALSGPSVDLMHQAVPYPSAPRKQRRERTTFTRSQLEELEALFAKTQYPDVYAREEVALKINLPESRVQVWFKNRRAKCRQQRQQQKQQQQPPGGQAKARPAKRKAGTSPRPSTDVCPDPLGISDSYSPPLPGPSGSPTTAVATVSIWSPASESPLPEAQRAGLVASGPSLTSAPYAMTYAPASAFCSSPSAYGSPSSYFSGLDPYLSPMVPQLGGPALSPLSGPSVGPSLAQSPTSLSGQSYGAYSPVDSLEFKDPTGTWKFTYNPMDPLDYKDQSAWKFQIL
# Sequence of ETV5 (P41161 whole entry): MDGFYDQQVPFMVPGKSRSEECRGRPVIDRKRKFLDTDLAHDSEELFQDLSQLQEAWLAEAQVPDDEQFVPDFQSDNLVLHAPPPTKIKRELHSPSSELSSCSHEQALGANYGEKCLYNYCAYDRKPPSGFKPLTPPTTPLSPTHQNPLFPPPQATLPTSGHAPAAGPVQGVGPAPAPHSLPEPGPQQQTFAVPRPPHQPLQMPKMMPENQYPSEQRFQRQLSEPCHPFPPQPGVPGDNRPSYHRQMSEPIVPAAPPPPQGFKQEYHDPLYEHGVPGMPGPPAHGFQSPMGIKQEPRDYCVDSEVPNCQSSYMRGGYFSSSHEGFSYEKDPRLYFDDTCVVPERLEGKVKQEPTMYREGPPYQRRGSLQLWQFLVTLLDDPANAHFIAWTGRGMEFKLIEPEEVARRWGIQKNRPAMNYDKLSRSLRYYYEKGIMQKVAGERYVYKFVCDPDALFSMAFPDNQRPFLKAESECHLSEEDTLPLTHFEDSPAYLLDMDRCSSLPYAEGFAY
# Sequence of HSF1 (Q00613 whole entry): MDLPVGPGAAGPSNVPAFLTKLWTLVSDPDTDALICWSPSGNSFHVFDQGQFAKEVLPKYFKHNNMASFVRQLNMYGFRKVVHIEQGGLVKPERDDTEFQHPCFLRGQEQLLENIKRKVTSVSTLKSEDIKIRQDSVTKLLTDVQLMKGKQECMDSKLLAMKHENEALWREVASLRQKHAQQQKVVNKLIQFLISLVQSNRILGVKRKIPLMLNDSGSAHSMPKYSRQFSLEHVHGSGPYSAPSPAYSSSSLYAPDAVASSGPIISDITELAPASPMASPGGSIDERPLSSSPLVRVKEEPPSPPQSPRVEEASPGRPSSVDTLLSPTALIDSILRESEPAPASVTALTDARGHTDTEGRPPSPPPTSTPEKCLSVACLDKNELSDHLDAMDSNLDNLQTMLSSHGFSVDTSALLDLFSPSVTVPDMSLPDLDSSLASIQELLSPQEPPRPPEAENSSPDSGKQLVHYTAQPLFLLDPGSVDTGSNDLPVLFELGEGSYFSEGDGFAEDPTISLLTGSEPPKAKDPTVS
# Sequence of ETV1 (P50549 whole entry): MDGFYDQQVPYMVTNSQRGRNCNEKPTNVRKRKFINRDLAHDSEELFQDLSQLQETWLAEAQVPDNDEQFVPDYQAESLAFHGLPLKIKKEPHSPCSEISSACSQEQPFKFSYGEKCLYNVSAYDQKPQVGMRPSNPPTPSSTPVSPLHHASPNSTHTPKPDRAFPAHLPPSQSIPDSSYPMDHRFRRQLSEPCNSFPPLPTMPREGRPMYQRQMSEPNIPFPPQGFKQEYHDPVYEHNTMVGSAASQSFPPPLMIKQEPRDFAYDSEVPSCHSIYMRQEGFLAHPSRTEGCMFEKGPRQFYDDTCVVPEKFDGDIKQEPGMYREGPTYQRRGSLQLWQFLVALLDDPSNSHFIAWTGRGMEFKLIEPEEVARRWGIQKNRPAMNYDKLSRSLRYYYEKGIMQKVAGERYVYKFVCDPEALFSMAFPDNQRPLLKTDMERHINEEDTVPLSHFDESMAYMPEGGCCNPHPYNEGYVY
# Sequence of ELF4 (Q99607 whole entry): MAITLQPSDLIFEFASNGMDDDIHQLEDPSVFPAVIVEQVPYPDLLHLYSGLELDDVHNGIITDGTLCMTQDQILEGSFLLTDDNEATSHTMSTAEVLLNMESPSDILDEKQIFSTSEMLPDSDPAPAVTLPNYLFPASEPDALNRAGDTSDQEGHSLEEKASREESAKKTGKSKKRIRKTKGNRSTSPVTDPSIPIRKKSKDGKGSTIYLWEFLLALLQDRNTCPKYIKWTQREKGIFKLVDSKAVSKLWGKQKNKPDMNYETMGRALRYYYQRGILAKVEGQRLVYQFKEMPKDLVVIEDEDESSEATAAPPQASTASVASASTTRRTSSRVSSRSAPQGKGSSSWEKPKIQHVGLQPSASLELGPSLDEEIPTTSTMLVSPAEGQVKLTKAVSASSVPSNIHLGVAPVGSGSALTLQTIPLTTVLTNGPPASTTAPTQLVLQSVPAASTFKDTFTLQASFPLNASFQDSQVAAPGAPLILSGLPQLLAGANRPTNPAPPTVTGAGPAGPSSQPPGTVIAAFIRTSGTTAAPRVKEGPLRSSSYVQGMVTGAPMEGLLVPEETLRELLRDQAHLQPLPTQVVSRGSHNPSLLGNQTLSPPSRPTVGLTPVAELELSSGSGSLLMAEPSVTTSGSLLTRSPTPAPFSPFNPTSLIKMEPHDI
sequence,measurement,setting,value
AGTACT,binding signal,[1],"1.28 fold enrichment (6-mer frequency, TF over GST control)"
same,binding signal,[2],"1.19 fold enrichment (6-mer frequency, TF over GST control)"
same,binding signal,[3],"1.03 fold enrichment (6-mer frequency, TF over GST control)"
same,binding signal,[4],"1.35 fold enrichment (6-mer frequency, TF over GST control)"
same,binding signal,[5],"1.19 fold enrichment (6-mer frequency, TF over GST control)"
same,binding signal,[6],"1.12 fold enrichment (6-mer frequency, TF over GST control)"
same,binding signal,[7],"1.11 fold enrichment (6-mer frequency, TF over GST control)"
same,binding signal,[8],"1.29 fold enrichment (6-mer frequency, TF over GST control)"
same,binding signal,[9],"1.02 fold enrichment (6-mer frequency, TF over GST control)"
same,binding signal,[10],"1.19 fold enrichment (6-mer frequency, TF over GST control)"
same,binding signal,[11],"1.11 fold enrichment (6-mer frequency, TF over GST control)"
same,binding signal,[12],"1.12 fold enrichment (6-mer frequency, TF over GST control)"
same,binding signal,[13],"1.23 fold enrichment (6-mer frequency, TF over GST control)"
same,binding signal,[14],"1.33 fold enrichment (6-mer frequency, TF over GST control)"
same,binding signal,[15],"1.3 fold enrichment (6-mer frequency, TF over GST control)"
same,binding signal,[16],"1.53 fold enrichment (6-mer frequency, TF over GST control)"
same,binding signal,[17],"1.28 fold enrichment (6-mer frequency, TF over GST control)"
same,binding signal,[18],"1.62 fold enrichment (6-mer frequency, TF over GST control)"
